Assay results as given in PubChem BioAssay (NCI).
This is part of a sample that, as a whole, favours compounds with a hit. Of some 83,000 tested, about 20% had one in any assay.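 Single-concentration screen, 48 h exposure, 96-well plates. Endpoint: percent growth. Below 10 = active.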 Unmarked numbers belong to inactive results. Calls of active or inactive are those of the source.

Legend:
Assay in all cases: NCI-60 one-dose screen, 48 h (100 = growth as untreated, 0 = no growth, -100 = all killed)
Conditions in all cases: 10 µM unless noted
NCI-H23 lung = tested on: NCI-H23 lung
NCI-H226 lung = tested on: NCI-H226 lung
NCI-H322M lung = tested on: NCI-H322M lung
HOP-62 NSCLC = tested on: HOP-62 NSCLC
NCI-H460 lung = tested on: NCI-H460 lung
A549/ATCC NSCLC = tested on: A549/ATCC NSCLC
786-0 renal = tested on: 786-0 renal
COLO 205 colon = tested on: COLO 205 colon

| SMILES | growth (NCI-H23 lung) | growth (NCI-H226 lung) | growth (NCI-H322M lung) | growth (HOP-62 NSCLC) | growth (NCI-H460 lung) | growth (A549/ATCC NSCLC) | growth (786-0 renal) | growth (COLO 205 colon) |
| --- | --- | --- | --- | --- | --- | --- | --- | --- |
| CC(O)CCC(C)[N+](=O)[O-] (configuration not stated) | 111% | 109% | 98.7% | 95.4% | 109% | 96.3% | 101% | 111% |
| C=CN(C)S(C)(=O)=O | 32.2% | 91.2% | 39.5% | 22.6% | 17.8% | 34.5% | 39.5% | 111% |
| CC(=O)Nc1nc(C)c(C(=O)NNS(=O)(=O)c2ccccc2)s1 | 109% | 112% | 99.4% | -98.9% (active) | 110% | 103% | 92.6% | 119% |
| COc1ccc(C(=O)NCCNc2nccc(-c3c(-c4ccc(F)cc4)nc4sccn34)n2)cc1 | 70.7% | 54.8% | 68.1% | 64.8% | 26.1% | 34% | 48.9% | 47% |
| COc1cc(/C(=C2/O[C@@H]([C@H]3COC(C)(C)O3)[C@H]3OC(C)(C)O[C@@H]23)c2ccc3c(c2)OCO3)cc(OC)c1OC | 54% | 102% | 85.3% | 63.5% | 57.3% | -14% (active) | -6.92% (active) | 108% |
| O=C(CCl)c1ccc2c(c1)CCCC2 | 105% | 108% | 94.3% | 107% | 107% | 101% | 90.6% | 113% |
| O=CN/N=C/c1ccc(Cl)c([N+](=O)[O-])c1 | 26.5% | 35.4% | 28.6% | 20.8% | 8.54% (active) | 14.5% | 31.6% | 26% |
| CC[N+](C)(C)N | 114% | 89.9% | 93.2% | 111% | 108% | 105% | 100% | 112% |
| C/C(=C\c1ccc2ccccc2c1)[N+](=O)[O-] | 74.6% | 67% | 78.2% | 98.7% | 98.8% | 97.3% | -62.9% (active) | -26.9% (active) |
| COC(=O)/C=C1/CCCCC1(C)C(=O)OC (configuration not stated) | 109% | 102% | 105% | 105% | 107% | 101% | 96.4% | 120% |
| CC#Cc1nc(Nc2cc(C)[nH]n2)c2ccccc2n1 | 2.12% [100 µM] (active) | -27.7% [100 µM] (active) | 9.12% [100 µM] (active) | -23.1% [100 µM] (active) | 3.75% [100 µM] (active) | 1.41% [100 µM] (active) | 7.19% [100 µM] (active) | -100% [100 µM] (active) |
| COc1cc2c(c3c1c(=O)c1cccc(F)c1n3C)C=CC(C)(C)O2 | 99% | 110% | 79.5% | 99.2% | 102% | 89.4% | 103% | 102% |
| O=C(/C(Br)=C/c1ccccc1)c1ccccc1 | 93.3% | 110% | 107% | 80.3% | 84.9% | 78.6% | -90.5% (active) | -70.8% (active) |
| O=C1CCNC1 | 111% | 103% | 96.5% | 108% | 109% | 101% | 96.1% | 112% |
| COc1cccc(NC(=O)NCCNc2nccc(-c3c(-c4ccc(F)cc4)nc4sccn34)n2)c1 | 89.9% | 85.9% | 115% | 99.4% | 58.8% | 54.4% | 63% | 69.3% |
| CCCCCCCCCCCCCCCCCCOP(=O)(O)O | 106% | 98.8% | 103% | 100% | 101% | 105% | 116% | 111% |
| NCCCOc1cc2ccccc2cc1C(=O)Nc1ccc(Cl)cc1OC(=O)c1cc2ccccc2cc1OCCCN | -72.2% (active) | -57.6% (active) | -69.3% (active) | -92.3% (active) | -89.7% (active) | -94.3% (active) | -86.2% (active) | -90.8% (active) |

| SMILES | growth (NCI-H23 lung) | growth (NCI-H226 lung) | growth (NCI-H322M lung) | growth (HOP-62 NSCLC) | growth (NCI-H460 lung) | growth (A549/ATCC NSCLC) | growth (786-0 renal) | growth (COLO 205 colon) |
| --- | --- | --- | --- | --- | --- | --- | --- | --- |
| S=C(N/N=C/c1cc(Cl)cc(Cl)c1)NC12CC3CC(CC(C3)C1)C2 | 97.8% | 79.6% | 62.2% | 78.2% | 34.4% | 45% | 71% | 68.8% |
| O=c1[nH]c2cc(O)ccc2n2cc3c(F)cccc3c12 | 39.6% | 60.8% | 29.4% | 21.1% | 2.7% (active) | 22% | 28.7% | 66.2% |
| COc1cc(-c2nn(-c3ccc(NC(=O)Nc4cc(C(F)(F)F)cc(C(F)(F)F)c4)cc3)cc2-c2ccncc2)ccc1Cl | 8.45% (active) | 18.4% | 6.93% (active) | 12.2% | -20.6% (active) | 12.1% | -41.4% (active) | -89.8% (active) |
| N#Cc1c2cccnc2c2nnc3cc(Cl)c(Cl)cc3n12 | -20.2% (active) | 79.6% | 44.5% | 26.1% | 34.2% | 83% | 81.2% | 85.8% |
| NC(CSC(c1ccccc1)(c1ccccc1)c1ccccc1)C(=O)NCC(=O)O (configuration not stated) | 86.3% | 99.6% | 47.9% | 80% | 95.2% | 86.8% | 71.3% | 16.6% |
| CC(=O)Nc1ccc(S(=O)(=O)Cl)cc1 | 112% | 95.5% | 111% | 102% | 102% | 104% | 104% | 108% |
| Cc1cc2cn3c4ccc(O)cc4nc(N)c3c2cc1C | 26.8% | 45.9% | 7.56% (active) | 13.6% | -36.1% (active) | 8.84% (active) | 13.5% | -56.4% (active) |
| CCCCCCC(=O)C(C)C | 107% | 92.3% | 96.5% | 93.8% | 113% | 97.5% | 94.5% | 112% |
| O=C(Nc1ccc(-n2cc(-c3ccncc3)c(-c3ccc(Cl)c(O)c3)n2)cc1)Nc1cc(C(F)(F)F)cc(C(F)(F)F)c1 | 15.4% | 42% | 41.9% | 14% | 5.79% (active) | 17.6% | -60.1% (active) | -55.2% (active) |
| C=CCNCCC#N | 113% | 92.9% | 115% | 105% | 111% | 99.2% | 102% | 116% |
| CCOC(=O)/C(C#N)=C(/CC)OCC | 110% | 102% | 92.2% | 104% | 110% | 104% | 103% | 113% |
| N=C(c1ccccc1)N(Cc1ccccc1)Cc1ccccc1 | 92.9% | 104% | 84% | 97.1% | 98.3% | 90.3% | 86.5% | 88.2% |
| CC(O)CN(CC(C)O)N(CC(C)O)CC(C)O (configuration not stated) | 108% | 97.5% | 107% | 101% | 106% | 95.5% | 99.5% | 109% |
| CC(C)OCC1CO1 (configuration not stated) | 110% | 101% | 100% | 102% | 97.7% | 106% | 113% | 104% |
| COc1cccc(-c2cc(-c3cc4ccccc4oc3=O)nc(N)n2)c1 | 101% | 91.2% | 123% | 97.7% | 102% | 95% | 101% | 108% |
| CNc1ccc(Nc2ccc(S(=O)(=O)O)cc2)c2c1C(=O)c1ccccc1C2=O | 106% | 96.6% | 112% | 125% | 108% | 92% | 103% | 118% |
| C=C[C@]1(C)C=C2C(=O)[C@@]3(O)OC[C@@]4(CCCC(C)(C)C43O)C2(O)C(O)C1 (some centres not stated) | 80.1% | 81.4% | 108% | 107% | 82.5% | 76.4% | 38.2% | 9.48% (active) |
